# About 14,000 (4.5%) of roughly 310,000 compounds showed an effect of 50% or more. Effects have a minus sign here. Many of the other results were omitted from the sample, so strong results are more common in it than they were.
# Target: human ether-à-go-go-related gene (hERG) potassium channel (human, UniProt Q12809)
# Experiment: primary screen, population patch clamp on CHO cells stably expressing hERG; higher = less effect of the substance
# 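Also: peak tail current of the secondary pulse compared with the same well before compound.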
# Sequence of human ether-à-go-go-related gene (hERG) potassium channel (Q12809 whole entry, looked up): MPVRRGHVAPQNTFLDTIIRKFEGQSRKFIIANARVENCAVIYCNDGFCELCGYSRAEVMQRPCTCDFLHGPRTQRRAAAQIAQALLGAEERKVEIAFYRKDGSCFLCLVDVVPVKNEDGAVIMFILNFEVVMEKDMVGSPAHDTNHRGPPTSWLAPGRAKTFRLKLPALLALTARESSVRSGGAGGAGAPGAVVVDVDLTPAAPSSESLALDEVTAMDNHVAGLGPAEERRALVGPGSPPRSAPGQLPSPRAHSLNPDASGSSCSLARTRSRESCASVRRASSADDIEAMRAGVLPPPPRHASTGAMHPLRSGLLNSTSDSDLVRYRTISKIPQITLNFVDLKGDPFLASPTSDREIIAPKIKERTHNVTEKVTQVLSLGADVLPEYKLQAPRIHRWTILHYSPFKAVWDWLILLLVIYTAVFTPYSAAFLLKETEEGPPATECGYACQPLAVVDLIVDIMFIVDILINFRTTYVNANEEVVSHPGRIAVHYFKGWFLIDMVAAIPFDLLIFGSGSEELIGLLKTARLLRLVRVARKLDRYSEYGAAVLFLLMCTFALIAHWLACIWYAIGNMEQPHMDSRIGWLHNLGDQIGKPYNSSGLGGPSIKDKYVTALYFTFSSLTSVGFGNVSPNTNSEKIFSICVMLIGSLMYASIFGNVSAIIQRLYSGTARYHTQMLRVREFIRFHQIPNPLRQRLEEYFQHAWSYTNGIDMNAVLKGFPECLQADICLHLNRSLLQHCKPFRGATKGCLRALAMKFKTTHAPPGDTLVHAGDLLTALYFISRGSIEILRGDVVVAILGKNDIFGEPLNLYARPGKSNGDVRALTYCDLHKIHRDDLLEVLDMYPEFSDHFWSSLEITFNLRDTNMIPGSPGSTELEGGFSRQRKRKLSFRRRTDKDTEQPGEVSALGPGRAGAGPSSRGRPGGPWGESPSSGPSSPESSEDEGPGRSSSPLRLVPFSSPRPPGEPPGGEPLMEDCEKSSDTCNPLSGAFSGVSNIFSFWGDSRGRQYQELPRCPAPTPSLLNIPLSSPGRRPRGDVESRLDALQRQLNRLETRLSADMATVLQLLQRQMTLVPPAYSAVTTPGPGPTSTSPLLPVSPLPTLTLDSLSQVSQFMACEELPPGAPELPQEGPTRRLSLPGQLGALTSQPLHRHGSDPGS
row,Structure (SMILES),"hERG current change (%, negative = inhibition) at 10uM"
1,O=C(c1ccncc1)N1c2ccccc2Sc2ccccc21,18.2%
2,Cc1ccc(CN(Cc2cccnc2)C(=S)Nc2cccc(Cl)c2C)cc1,8.32%
3,CCOC(=O)c1c(C)[nH]c(C)c1C(=O)CSc1nnc(-c2ccco2)n1Cc1ccccc1,-19.3%
4,O=C(c1ccoc1)N1CCCC(N2CCN(c3ccc(F)cc3)CC2)C1 (stereo not drawn),-48.1%
5,COC(=O)C(NC(=O)c1ccc(Cl)cc1)(Nc1nc(C)cs1)C(F)(F)F (stereo not drawn),-8.63%
6,CN(C(=O)CSc1nc2c(cnn2-c2ccccc2)c(=O)[nH]1)C1CCS(=O)(=O)C1 (stereo not drawn),16.1%
7,CCOC(=O)c1sc(NC(=O)COC(=O)CNC(=O)c2ccco2)c(C(=O)OCC)c1C,4.08%
8,O=C(NCC1CCCO1)c1ccc(NC(=O)c2cccc(Br)c2)cc1 (stereo not drawn),16.4%
9,CCN1CCN(c2cc(C)c3cc(NC(=O)c4ccc5c(c4)OCO5)ccc3n2)CC1,-38.6%
10,CN1CCN(C(=O)/C(=C/c2ccco2)NC(=O)c2ccccc2)CC1,-67.6%
11,COC(=O)c1cc(Cl)cc2c(C)c(C3(O)CCCCC3)[nH]c12,15%
12,C=CCn1c(SCCC(=O)O)nnc1-c1cccs1,6.75%
13,OC(COc1ccc2c(c1)CCC2)CN1CCN(c2ccccc2F)CC1 (stereo not drawn),-14.6%
14,COc1ccc(NC(=O)N2CCC(Cc3ccccc3)CC2)cc1,-3.45%
15,COc1ccccc1C1CCN(Cc2cccc([N+](=O)[O-])c2)CC1,-49.1%
16,COc1ccc(OC)c(/C=N/NC(=O)CCc2n[nH]c(=O)[nH]c2=O)c1,4.8%
17,CSc1ccc(CN2CCc3c([nH]c4ccccc34)C2)cc1,-52.7%
18,Cc1ccc(C(CC(=O)NCCCN(C)C)c2ccc(OC(C)C)cc2)cc1 (stereo not drawn),-42.9%
19,CC[C@@]1(O)C(=O)OCc2c1cc1n(c2=O)Cc2cc3c(CN(C)C)c(O)ccc3nc2-1.Cl,13.6%
20,CSc1ccc(Cn2nnc(C(=O)NCc3ccccc3)c2N)cc1,-0.141%
21,O=C(Nc1ccc(C2=NCCN2)cc1)c1ccc(C(=O)Nc2ccc(C3=NCCN3)cc2)c([N+](=O)[O-])c1,20.1%

row,Structure (SMILES),"hERG current change (%, negative = inhibition) at 10uM"
1,COc1ccc(NC(=O)c2cc3ccccc3o/c2=N\NS(=O)(=O)c2ccc(C)cc2)cc1,-13.6%
2,CC(/C=N/NC(=O)CN1CCN(Cc2ccc(Cl)cc2)CC1)=C\c1ccco1,-69.2%
3,COc1ccc(CN2CCOCCOCCOCC2)cc1,-58.3%
4,CCn1cc(C(=O)N2CCN(c3ccc(F)cc3)CC2)c2cc(OC)c(OC)cc2c1=O,-69.5%
5,Cc1cc(C)nc(NS(=O)(=O)c2ccc(N3Cc4ccccc4C3=O)cc2)n1,12.2%
6,Cc1c(CN(C)C(=O)c2nn(C)cc2[N+](=O)[O-])cnn1C,8.63%
7,CCOc1ccc(-n2c(SCc3cc(=O)oc4cc(C)ccc34)nnc2-c2cccnc2)cc1,-70.7%
8,CCOc1ccc(N2C(=O)C3ON(c4ccccc4)C(c4cccs4)C3C2=O)cc1 (stereo not drawn),7.35%
9,O=C(Nc1ccccc1C(=O)NCCCn1ccnc1)c1ccc(Cl)cc1Cl,-47.1%
10,COc1ccc(N=C2C(=O)N3c4c(cccc42)C(C)=CC3(C)C)cc1,9%
11,COc1ccc(NS(=O)(=O)c2cccc(C(=O)N(C)Cc3ccc(SC)cc3)c2)cc1,-9.93%
12,COCc1c(C#N)c(NCc2cc(OC)c(OC)c(OC)c2)nc(C)c1[N+](=O)[O-],-12.2%
13,Cc1ccc(NC(=O)CN2C(=O)NC3(CCCc4ccccc43)C2=O)c([N+](=O)[O-])c1 (stereo not drawn),-75.6%
14,Cc1ccc(Nc2cc(C)nc(NCc3ccccc3)n2)cc1,-5.08%
15,Cc1cc(NC(=O)CN2CCCCC2)no1.O=C(O)C(=O)O,18.8%
16,COc1ccc(C(CNS(=O)(=O)c2ccccc2)N2CCN(C)CC2)cc1 (stereo not drawn),-35.7%
17,Cc1ccc(N2C(=O)C3C4C=CC(C4)C3C2=O)cc1C (stereo not drawn),13.3%
18,O=C(Nc1ccc(F)cc1)N1CCN(C/C=C/c2ccccc2)CC1,-68.6%
19,C=CCn1c(SCC(=O)Nc2nccs2)nnc1-c1cc2cccc(OC)c2o1,-4.98%
20,Br.CCn1c(=N)n(CC(=O)c2ccco2)c2ccccc21,-3.75%
21,CCOc1cc(CN2CCCC(CO)(Cc3ccc(F)cc3F)C2)ccc1OC (stereo not drawn),-55.9%
